FBPA coupling cs: qHTS Assay for Inhibitors of Fructose-1,6-bisphosphate Aldolase from Giardia Lamblia: Coupling assay counterscreen; 290,000 tested, 0.67% active; activity change, negative = inhibition, % at 58.2 µM, hits read low; AID 2472, 2010; coupling enzyme system counterscreen, AmpLite Red fluorescence; in the data active = activity change below about -30%
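Compounds tested against the coupling enzymes alone at 57.5 uM final; readout was AmpLite Red fluorescence (525/598 nm) after 20 min at RT.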
GALK inhibitor: qHTS Assay for Inhibitors of Human Galactokinase (GALK); P51570; Purified GALK, Kinase-Glo residual ATP luminescence; Potency, µM (highest dose often 57.5 µM), usual class: inhibitors; 270,000 tested, 0.007% active; AID 1868, 2009
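Quantitative HTS: GALK 5 nM, ATP 35 uM, galactose 100 uM, 1 h room temperature, then luciferase-based ATP detection.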
VDR inh: Inhibitors of the vitamin D receptor (VDR): qHTS; AID 504847, 2011; 400,000 tested, 0.93% active; Potency, µM, hits mostly inhibitors; VDR-SRC2-3 peptide fluorescence polarization, 2 h
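The screen uses fluorescence polarization to detect compounds that interfere with recruitment of the SRC2-3 coactivator peptide to VDR; plates are read after 2 h at room temperature.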
PLK1 PBD block: qHTS for Inhibitors of PLK1-PDB (polo-like kinase 1 - polo-box domain): Primary Screen; Serine/threonine-protein kinase PLK1 (Homo sapiens), P53350; Plk1 PBD binding of FITC phosphopeptide, fluorescence polarization; Potency, µM, actives largely listed as inhibitors; 360,000 tested, 2.8% active; AID 720504, 2013; note: series mostly up to about 57 µM; nearly all actives have a fitted effect of over 65% in size
USP1-UAF1 inh: Inhibitors of USP1/UAF1: Primary Screen | AID 743255, 2014 | Potency, µM (series often up to 57.1 µM), actives largely listed as inhibitors | 390,000 tested, 0.23% active | recombinant USP1/UAF1, Ub-Rhodamine cleavage fluorescence; note: nearly all actives have a fitted effect of over 60% in size
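High-throughput fluorogenic screen: 1nM USP1/UAF1 complex, Ub-Rho substrate 150nM final, 50mM HEPES pH 7.8 with 0.5mM EDTA, 0.1 mg/ml BSA, 1mM TCEP and 0.01% Tween-20.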
USP2a block: qHTS Assay for Inhibitors of Ubiquitin-specific Protease USP2a Using CHOP2 as the Reporter | AID 463254, 2010 | Ubiquitin carboxyl-terminal hydrolase 2 (Homo sapiens), O75604 | Potency, µM (titrated, usually from 38.3 µM), hits mostly inhibitors | 330,000 tested, 0.01% active | USP2 core, Ub-CHOP2 coupled fluorogenic reporter, 485/531
Target sequence (O75604 whole entry, looked up): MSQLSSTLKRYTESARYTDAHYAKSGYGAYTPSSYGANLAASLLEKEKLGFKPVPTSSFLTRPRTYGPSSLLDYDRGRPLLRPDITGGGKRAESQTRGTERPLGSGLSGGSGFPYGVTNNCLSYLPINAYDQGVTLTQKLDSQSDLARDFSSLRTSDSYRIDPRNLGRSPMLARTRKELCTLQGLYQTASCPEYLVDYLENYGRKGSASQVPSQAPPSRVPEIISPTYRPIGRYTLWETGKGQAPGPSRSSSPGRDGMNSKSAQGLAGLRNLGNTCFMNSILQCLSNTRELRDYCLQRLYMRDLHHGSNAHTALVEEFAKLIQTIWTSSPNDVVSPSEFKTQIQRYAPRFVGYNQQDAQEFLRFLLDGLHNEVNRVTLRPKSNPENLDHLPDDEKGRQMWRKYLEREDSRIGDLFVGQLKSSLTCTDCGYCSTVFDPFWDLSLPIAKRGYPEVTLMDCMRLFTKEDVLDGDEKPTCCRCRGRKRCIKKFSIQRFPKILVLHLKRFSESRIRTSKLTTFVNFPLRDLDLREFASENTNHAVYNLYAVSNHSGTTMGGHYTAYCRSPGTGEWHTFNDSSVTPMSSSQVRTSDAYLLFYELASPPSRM
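Deubiquitinase activity read as fluorescence (485/531 nm) after Ub-CHOP2 cleavage activates the enterokinase reporter on its substrate; USP2 core 10nM, Ub-CHOP2 and substrate 25nM each, 30min compound preincubation then 60min RT; data normalized to NEM, curves fitted.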
Each line names hits and unclear results; the compound was inactive in the other large screens. Compounds with a hit are over-represented: about 3.2% of the library has one in this group of screens. Unless noted, calls come from the whole dose curve; as a rule, active = well fitted curve in the direction sought with a large enough effect; inconclusive = small, poorly fitted or top-dose-only effect, or another doubt; inactive = no such curve, though single readings can be large; an effect the other way counts as inactive or inconclusive.

Cc1ccc(OCC(=O)Nc2cccc(-c3nc4ccccc4o3)c2C)cc1C	none (no result: FBPA coupling cs, GALK inhibitor, PLK1 PBD block, USP2a block)
CC(=O)Nc1ccc(NC(=O)CCn2c(=S)oc3ccccc32)cc1	none
c1ccc(CN2CCC(N3CCC(N4CCCCCC4)CC3)CC2)cc1	none
O=C(N/N=C/C=C/c1ccccc1)c1ccc(Br)cc1	none
CN(C)CCC[C@@]1(c2ccc(F)cc2)OCc2cc(C#N)ccc21	USP1-UAF1 inh inconclusive (no result: GALK inhibitor, USP2a block)
CC(OC(=O)c1cc(-c2cccnc2)nc2ccccc12)C(=O)Nc1ccc2ccccc2c1 (stereo unspecified)	none
O=C(Cn1nc(Cl)nc1Cl)c1ccccc1	PLK1 PBD block 17µM (no result: GALK inhibitor)
O=C(COC(=O)/C=C/c1ccc(OC(F)F)cc1)NCCN1C(=O)CSC1=O	PLK1 PBD block inconclusive
COC(=O)c1sc(-c2ccc(Cl)cc2)cc1NC(=O)/C=C/C(=O)O	VDR inh 31.6µM
COc1ccc(OCC(=O)NNC(=S)NC(=O)c2ccc([N+](=O)[O-])cc2)cc1	PLK1 PBD block 24µM
COCCn1c(SCC(=O)N2CC(=O)Nc3ccccc32)nnc1-c1ccoc1C	none
O=C(c1ccncc1)N1N=C(C2CC2)CC1(O)C(F)(F)F (stereo unspecified)	none
CC(=O)NC(=S)NNC(=O)COc1ccc(Br)cc1	PLK1 PBD block 27µM
COC(=O)c1sccc1NC(=O)CN(C)NS(=O)(=O)c1ccc(Cl)cc1	none
COc1nccnc1NS(=O)(=O)c1ccc(NC(=S)NC(=O)/C=C/c2ccccc2)cc1	VDR inh inconclusive, PLK1 PBD block 30µM (no result: GALK inhibitor)
O=C(NC(=S)N1CCN(C/C=C/c2ccccc2)CC1)c1ccco1	none
COc1cccc(NC(=O)N2C3CCCC2CC(NC(=O)C2CC2)C3)c1 (stereo unspecified)	none
O=C(Cn1c(NCCCO)nc2ccccc21)c1ccc(Br)cc1	none
CCOc1ccccc1/C=C/c1nc2ccccc2[nH]c1=O	VDR inh inconclusive, PLK1 PBD block 3.8µM
Cc1c(C(=O)Nc2ccccc2)sc2ncn(CC(=O)N3CCCCC3)c(=O)c12	none
CCCOc1ccc(-c2nc(=S)[nH][nH]2)cc1	VDR inh 89µM, PLK1 PBD block inconclusive
Cc1ccc(C(=O)CSc2ccccn2)cc1	VDR inh 79.4µM, PLK1 PBD block 18.9µM
NC(Cc1ccc(Cl)cc1)C(=O)O (stereo unspecified)	none (no result: GALK inhibitor, PLK1 PBD block, USP1-UAF1 inh, USP2a block)
Cc1ccc2nc(NC(=O)c3cccc(-c4cc5ccccc5oc4=O)c3)sc2c1	none
Cc1cc(C)n(-c2cc(-c3ccccc3)nc(C)n2)n1	PLK1 PBD block 19µM
O=C(N/N=C/C=C\c1ccco1)c1ccccn1	VDR inh 79µM, PLK1 PBD block inconclusive
COC(=O)c1ccc(C(=O)OC)c(NC(=O)CSc2cccc[n+]2[O-])c1	PLK1 PBD block 24µM
COc1ccc(C2(C(=O)c3ccccc3)C(=O)c3ccccc3C2=O)cc1	VDR inh inconclusive, PLK1 PBD block 12µM
Cc1cc(=O)n(Cc2ccccc2)c(O)c1C#N	none
Cc1ccc(Cl)c2c1N[C@@H](c1ccc(C(=O)O)cc1)[C@H]1CC=C[C@@H]21	none (no result: FBPA coupling cs, GALK inhibitor, PLK1 PBD block, USP2a block)
COc1ccccc1CNC(=O)c1ccc(-c2ccccc2)cc1	none
Cc1[nH]c2ccccc2c1C(c1ccncc1)N1CCN(c2ccccn2)CC1 (stereo unspecified)	none
CCN(CC(=O)Nc1ccc2c(c1)OCCO2)C(=O)CC1CCCC1	none
O=C(CCN1C(=O)/C(=C/c2ccc(F)cc2)SC1=S)NC1CCS(=O)(=O)C1 (stereo unspecified)	none (no result: FBPA coupling cs)
CCCCCC(=O)NNC(=S)NC(=O)c1ccc([N+](=O)[O-])cc1	VDR inh inconclusive, PLK1 PBD block 11µM
Cc1[nH][nH]c(=O)c1C(c1ccc(-c2ccc(C(=O)O)cc2)o1)c1c(C)[nH][nH]c1=O	FBPA coupling cs -62.7, VDR inh inconclusive, PLK1 PBD block 23.8µM, USP1-UAF1 inh inconclusive
CCC(C)NC(=O)C1(NC(=O)Nc2ccccc2)CCCCC1 (stereo unspecified)	VDR inh inconclusive, PLK1 PBD block 11µM
N#CCCn1cc(C(=O)Nc2ccc(C(=O)O)cc2)c(-c2cccc(Br)c2)n1	none
Fc1ccccc1/C=N/N1CCN(Cc2ccccc2Cl)CC1	none
COc1cc(/C=C(\C#N)c2nc3ccccc3n2C)cc(OC)c1OC	none (no result: FBPA coupling cs, GALK inhibitor, PLK1 PBD block, USP2a block)
CNc1nc(-c2cccc(NS(C)(=O)=O)c2)nc2ccccc12	VDR inh 45µM (no result: GALK inhibitor, PLK1 PBD block, USP1-UAF1 inh, USP2a block)
CCCCNc1ccc2c3c(cccc13)C(=O)N(CCCC)C2=O	PLK1 PBD block 2.1µM, USP1-UAF1 inh 25µM, USP2a block inconclusive
CCC/C=C1/CCCOC(C(=O)NCc2ccc(C)o2)(C(F)(F)F)C1 (stereo unspecified)	VDR inh 50µM, PLK1 PBD block inconclusive (no result: GALK inhibitor)
CCCCN1CC(=O)N2[C@@H]3c4cc(OC)ccc4OC[C@@H]3[C@H](C(=O)OCC)[C@]2(C)C1=O	VDR inh inconclusive, PLK1 PBD block 24µM (no result: FBPA coupling cs, GALK inhibitor, USP2a block)
COc1cc(C2NC(=O)C(C#N)=C(S)N2c2ccccc2)ccc1OC(C)C (stereo unspecified)	VDR inh 35µM
Nc1c(N(CCC2=CCCCC2)C(=O)COc2ccc(F)cc2Cl)c(=O)[nH]c(=O)n1Cc1ccccc1	none (no result: FBPA coupling cs, GALK inhibitor, USP2a block)
CCc1cc(N2CCOCC2)cc2c1[nH]c1ccccc12	FBPA coupling cs -43, PLK1 PBD block 24µM
Cc1cc(/C=N/NC(N)=S)c(C)n1-c1ccc(Cl)cc1	PLK1 PBD block 30µM
CC1CCCCC12NC(=O)N(CC(=O)Nc1ccc(Cl)c(S(=O)(=O)N3CCOCC3)c1)C2=O (stereo unspecified)	none (no result: FBPA coupling cs, GALK inhibitor)
COc1cc(C=NNC(=O)Cn2nc(C)cc2C)ccc1OC(=O)C1CC1	none (no result: FBPA coupling cs, GALK inhibitor)
Cc1ccccc1OCC(=O)N/N=C/c1cccc(Oc2ccc([N+](=O)[O-])cc2[N+](=O)[O-])c1	FBPA coupling cs -49
O=C(CCc1ccccc1)NC(NC(=S)Nc1ccc(Cl)cc1)C(Cl)(Cl)Cl (stereo unspecified)	PLK1 PBD block 30µM
O=C1CC(NS(=O)(=O)c2cccnc2)CN1c1ccccc1 (stereo unspecified)	none (no result: FBPA coupling cs, GALK inhibitor)
Nc1ccc2ncccc2c1	FBPA coupling cs -38.6, USP1-UAF1 inh inconclusive
